For some assays here: Entries with a potency or affinity are not part of this list.
Key:
Parameters in all cases: scale not given: direction of the effect not stated beside the values
[1] = molecular target: Protein translocase subunit SecA (Escherichia coli (strain K12)) (UniProt P10408); experiment: Assay to Identify E. coli SecA ATPase Inhibitors; format: functional; settings: 30 µM
[2] = molecular target: T1, Ubiquitin-activating enzyme e1, putative (Leishmania donovani (strain BPK282A1)) (UniProt E9BSI1); experiment: Leishmania donovani Ubiquitin Activating Enzyme (LdE1); format: functional; settings: 30 µM
T1 sequence (whole entry): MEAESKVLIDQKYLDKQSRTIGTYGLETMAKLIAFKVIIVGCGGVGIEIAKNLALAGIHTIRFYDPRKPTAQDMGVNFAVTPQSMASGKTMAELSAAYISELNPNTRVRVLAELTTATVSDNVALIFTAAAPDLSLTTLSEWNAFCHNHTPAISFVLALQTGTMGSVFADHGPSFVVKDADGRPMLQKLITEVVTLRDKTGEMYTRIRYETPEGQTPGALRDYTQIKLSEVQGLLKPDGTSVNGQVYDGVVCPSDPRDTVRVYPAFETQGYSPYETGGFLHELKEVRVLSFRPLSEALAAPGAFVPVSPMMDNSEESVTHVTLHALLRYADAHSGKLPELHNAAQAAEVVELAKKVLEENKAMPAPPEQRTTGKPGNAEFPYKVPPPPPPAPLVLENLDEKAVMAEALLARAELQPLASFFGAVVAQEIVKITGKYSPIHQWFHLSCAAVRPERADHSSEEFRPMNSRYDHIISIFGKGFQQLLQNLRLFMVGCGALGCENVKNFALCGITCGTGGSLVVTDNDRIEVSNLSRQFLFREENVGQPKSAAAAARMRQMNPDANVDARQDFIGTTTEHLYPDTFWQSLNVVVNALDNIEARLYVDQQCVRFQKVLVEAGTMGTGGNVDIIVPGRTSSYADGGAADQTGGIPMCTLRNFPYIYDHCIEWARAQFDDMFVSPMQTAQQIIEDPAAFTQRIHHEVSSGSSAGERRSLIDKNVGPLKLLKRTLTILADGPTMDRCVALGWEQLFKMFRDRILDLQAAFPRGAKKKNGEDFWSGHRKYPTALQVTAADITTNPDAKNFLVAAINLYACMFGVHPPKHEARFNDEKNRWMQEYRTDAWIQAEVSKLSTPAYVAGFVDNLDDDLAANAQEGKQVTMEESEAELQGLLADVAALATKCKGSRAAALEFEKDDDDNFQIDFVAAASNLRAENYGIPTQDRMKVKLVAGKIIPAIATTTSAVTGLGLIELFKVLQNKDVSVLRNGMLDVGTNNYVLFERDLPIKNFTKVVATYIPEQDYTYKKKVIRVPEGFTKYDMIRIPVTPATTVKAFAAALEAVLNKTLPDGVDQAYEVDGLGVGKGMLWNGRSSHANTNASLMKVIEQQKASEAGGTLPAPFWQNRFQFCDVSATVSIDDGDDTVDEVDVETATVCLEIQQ

[3] = molecular target: T2, Aspartate--tRNA(Asp/Asn) ligase (Mycobacterium tuberculosis (strain ATCC 25618 / H37Rv)) (UniProt P9WFW3); experiment: Assay for Asp RNA synthetase-1 from Mycobacterium tuberculosis; format: functional; settings: 30 µM; note: in the data most compounds retested in dose-response had high values
T2 sequence (whole entry): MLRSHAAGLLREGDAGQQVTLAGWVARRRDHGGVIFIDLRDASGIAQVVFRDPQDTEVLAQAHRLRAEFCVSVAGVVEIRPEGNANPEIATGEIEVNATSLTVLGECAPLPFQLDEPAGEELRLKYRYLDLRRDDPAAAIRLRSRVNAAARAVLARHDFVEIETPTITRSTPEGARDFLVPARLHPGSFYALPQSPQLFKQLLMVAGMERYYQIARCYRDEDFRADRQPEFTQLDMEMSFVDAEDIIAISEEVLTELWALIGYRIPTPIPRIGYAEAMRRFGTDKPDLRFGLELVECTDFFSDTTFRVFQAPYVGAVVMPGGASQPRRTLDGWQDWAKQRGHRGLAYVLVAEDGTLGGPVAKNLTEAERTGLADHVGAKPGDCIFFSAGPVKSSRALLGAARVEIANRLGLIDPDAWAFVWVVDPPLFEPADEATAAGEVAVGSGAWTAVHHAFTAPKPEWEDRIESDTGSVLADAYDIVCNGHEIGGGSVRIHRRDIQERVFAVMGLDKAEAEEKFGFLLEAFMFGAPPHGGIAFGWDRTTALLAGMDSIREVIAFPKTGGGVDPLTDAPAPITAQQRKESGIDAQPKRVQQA

[4] = molecular target: AMP-activated protein kinase, AMPK (Homo sapiens) (UniProt P54646+O43741+P54619+Q9UGJ0+Q9Y478+Q13131+Q9UGI9); experiment: AMP-dependent Kinase enzyme assay. An in vitro enzyme assay that detects ADP turnover that is directly proportional to AMPK activity. This uses naive AMPK that is activated during the assay with MK-8722; format: functional; settings: 30 µM
[5] = molecular target: Sialic acid-binding Ig-like lectin 9 (Homo sapiens) (UniProt Q9Y336); experiment: Hs-Siglec9 ALPHAscreen SOP 20170721; settings: 10 µM
Sialic acid-binding Ig-like lectin 9 (Homo sapiens), sequence (Q9Y336 whole entry): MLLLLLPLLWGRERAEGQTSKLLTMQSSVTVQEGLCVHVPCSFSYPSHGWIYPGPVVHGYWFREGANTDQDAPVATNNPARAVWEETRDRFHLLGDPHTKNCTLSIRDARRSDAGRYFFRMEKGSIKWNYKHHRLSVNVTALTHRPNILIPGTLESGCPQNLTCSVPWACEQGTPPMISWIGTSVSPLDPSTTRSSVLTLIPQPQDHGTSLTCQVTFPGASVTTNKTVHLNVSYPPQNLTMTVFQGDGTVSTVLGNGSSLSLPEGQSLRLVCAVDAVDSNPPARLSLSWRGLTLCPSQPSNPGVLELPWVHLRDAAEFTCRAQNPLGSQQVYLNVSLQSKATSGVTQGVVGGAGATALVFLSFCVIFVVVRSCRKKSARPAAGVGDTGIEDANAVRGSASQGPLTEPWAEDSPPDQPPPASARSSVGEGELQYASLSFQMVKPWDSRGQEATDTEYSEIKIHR

Trypanosoma cruzi = experiment: Trypanosoma cruzi phosphomannomutase and mannose-1-phosphate guanylyltransferase assay; format: functional; settings: 10 µM
[6] = molecular target: T3, Arginase-2, mitochondrial (Homo sapiens) (UniProt P78540); experiment: in vitro enzyme assay to detect the production of urea directly proportional to the activity of Arginase II; format: functional; settings: 33.3 µM; note: in the data most compounds retested in dose-response had high values
T3 sequence (whole entry): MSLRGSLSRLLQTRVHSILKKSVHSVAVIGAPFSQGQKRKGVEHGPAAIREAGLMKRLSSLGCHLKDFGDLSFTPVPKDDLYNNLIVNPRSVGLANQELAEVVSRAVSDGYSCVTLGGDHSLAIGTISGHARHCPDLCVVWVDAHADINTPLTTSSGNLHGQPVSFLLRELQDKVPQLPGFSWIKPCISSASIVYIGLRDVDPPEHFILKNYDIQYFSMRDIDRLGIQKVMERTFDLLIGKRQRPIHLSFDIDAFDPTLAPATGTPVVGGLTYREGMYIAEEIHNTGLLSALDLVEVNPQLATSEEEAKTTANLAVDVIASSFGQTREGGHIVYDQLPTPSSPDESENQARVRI

[7] = molecular target: T4, Proteasome subunit beta (Trypanosoma cruzi) (UniProt O96673); experiment: Trypanosoma cruzi proteasome chymotrypsin-like activity (TcProtChymo) assay.; note: in the data most compounds retested in dose-response had high values; format: functional; settings: 9.37 µM
T4 sequence (whole entry): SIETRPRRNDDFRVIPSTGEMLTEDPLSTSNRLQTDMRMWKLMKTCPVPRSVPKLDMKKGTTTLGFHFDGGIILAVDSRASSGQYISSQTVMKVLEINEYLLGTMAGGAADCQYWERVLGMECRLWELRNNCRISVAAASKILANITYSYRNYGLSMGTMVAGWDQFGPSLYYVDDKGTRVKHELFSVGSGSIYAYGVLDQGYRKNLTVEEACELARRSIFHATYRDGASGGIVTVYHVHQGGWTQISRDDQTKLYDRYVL

Homo sapiens = species on record: Homo sapiens; experiment: To identify inhibition of the IFN signalling (Jak-Stat) pathway via expression of an eGFP reporter gene under the control of an IFN-stimulated response element (ISRE) containing MxA promoter.; format: functional; settings: 30 µM
[8] = molecular target: Shiga toxin 2 (Escherichia coli O157:H7) (UniProt P09385+P09386); experiment: E. coli 0.157:H7 Shiga Toxin SOP - stx2 screening assay; format: functional; settings: 30 µM
[9] = molecular target: T5, Tyrosyl-tRNA synthetase, putative (Trypanosoma cruzi (strain CL Brener)) (UniProt Q4DSP6); experiment: Trypanosoma cruzi tyrosyl tRNA synthetase (TcYRS) _High Tyrosine SOP; format: functional; settings: 30 µM; note: in the data most compounds retested in dose-response had high values
T5 sequence (whole entry): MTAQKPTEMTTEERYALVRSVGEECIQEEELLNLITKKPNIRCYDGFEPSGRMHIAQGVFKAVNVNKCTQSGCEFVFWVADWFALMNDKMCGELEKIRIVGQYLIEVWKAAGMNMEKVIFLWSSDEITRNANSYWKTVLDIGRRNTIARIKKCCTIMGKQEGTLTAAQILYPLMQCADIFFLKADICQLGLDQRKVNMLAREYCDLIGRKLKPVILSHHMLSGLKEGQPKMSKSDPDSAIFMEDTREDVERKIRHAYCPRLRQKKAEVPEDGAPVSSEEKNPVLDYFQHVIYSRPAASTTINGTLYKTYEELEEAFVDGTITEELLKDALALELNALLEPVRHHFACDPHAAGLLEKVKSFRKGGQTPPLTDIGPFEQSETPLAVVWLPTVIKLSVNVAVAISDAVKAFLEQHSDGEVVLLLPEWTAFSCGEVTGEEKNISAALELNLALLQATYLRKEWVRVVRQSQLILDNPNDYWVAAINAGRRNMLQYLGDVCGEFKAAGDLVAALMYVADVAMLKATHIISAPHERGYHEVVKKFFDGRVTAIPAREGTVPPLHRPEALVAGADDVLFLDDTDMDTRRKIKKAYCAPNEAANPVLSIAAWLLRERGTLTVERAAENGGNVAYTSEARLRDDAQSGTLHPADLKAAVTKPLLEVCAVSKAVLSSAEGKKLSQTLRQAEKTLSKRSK

[10] = molecular target: T5, Tyrosyl-tRNA synthetase, putative (Trypanosoma cruzi (strain CL Brener)); experiment: Trypanosoma cruzi tyrosyl tRNA synthetase (TcYRS) SOP; format: functional; settings: 30 µM
[11] = molecular target: Chromo domain-containing protein 1 (Saccharomyces cerevisiae (strain ATCC 204508 / S288c) (Baker's yeast)) (UniProt P32657); experiment: ScCHD-1 Enzyme Inhibition Assay; format: functional; settings: 30 µM; note: in the data most compounds retested in dose-response had high values
Chromo domain-containing protein 1 (Saccharomyces cerevisiae (strain ATCC 204508 / S288c) (Baker's yeast)), sequence (P32657 whole entry, the tested form may be a part): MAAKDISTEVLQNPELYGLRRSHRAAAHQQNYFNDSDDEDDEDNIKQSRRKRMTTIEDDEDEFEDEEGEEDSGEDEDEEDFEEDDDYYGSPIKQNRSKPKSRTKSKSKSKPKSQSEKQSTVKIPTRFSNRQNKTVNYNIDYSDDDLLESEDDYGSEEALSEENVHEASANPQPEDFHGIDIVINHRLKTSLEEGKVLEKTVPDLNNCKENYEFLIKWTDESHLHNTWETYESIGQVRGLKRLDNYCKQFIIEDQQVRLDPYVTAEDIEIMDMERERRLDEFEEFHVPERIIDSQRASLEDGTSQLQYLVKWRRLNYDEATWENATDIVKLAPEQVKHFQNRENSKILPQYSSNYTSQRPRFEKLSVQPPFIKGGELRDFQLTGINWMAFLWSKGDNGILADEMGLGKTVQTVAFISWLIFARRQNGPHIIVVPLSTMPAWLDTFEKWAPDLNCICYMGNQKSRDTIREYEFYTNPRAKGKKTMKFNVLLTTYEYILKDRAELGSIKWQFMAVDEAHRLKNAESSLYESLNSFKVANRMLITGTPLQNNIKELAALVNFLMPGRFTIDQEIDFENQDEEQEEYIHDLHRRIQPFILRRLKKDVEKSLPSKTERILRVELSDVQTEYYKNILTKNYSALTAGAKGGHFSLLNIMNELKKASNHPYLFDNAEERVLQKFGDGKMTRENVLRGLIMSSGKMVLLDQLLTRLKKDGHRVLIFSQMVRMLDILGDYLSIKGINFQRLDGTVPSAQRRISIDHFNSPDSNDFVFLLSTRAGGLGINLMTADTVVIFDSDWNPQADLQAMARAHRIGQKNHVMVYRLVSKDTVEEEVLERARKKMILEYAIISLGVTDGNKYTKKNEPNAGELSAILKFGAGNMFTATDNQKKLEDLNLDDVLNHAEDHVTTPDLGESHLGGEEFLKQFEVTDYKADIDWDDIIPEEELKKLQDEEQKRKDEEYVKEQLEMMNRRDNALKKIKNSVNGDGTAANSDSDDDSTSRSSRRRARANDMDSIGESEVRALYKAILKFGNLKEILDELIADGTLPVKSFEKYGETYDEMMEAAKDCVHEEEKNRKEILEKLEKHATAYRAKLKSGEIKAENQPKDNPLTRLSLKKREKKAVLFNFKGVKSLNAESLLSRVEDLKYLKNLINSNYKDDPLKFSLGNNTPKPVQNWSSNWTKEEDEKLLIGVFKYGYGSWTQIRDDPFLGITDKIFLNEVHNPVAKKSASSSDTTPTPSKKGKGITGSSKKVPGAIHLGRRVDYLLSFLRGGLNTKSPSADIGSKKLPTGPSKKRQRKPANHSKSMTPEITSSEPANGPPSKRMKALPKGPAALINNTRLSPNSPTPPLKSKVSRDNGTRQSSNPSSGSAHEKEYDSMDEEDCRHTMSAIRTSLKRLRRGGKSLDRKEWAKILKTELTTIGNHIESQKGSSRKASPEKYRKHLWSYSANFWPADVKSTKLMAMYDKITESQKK

Protein translocase subunit SecA (Escherichia coli (strain K12)), sequence (P10408 whole entry): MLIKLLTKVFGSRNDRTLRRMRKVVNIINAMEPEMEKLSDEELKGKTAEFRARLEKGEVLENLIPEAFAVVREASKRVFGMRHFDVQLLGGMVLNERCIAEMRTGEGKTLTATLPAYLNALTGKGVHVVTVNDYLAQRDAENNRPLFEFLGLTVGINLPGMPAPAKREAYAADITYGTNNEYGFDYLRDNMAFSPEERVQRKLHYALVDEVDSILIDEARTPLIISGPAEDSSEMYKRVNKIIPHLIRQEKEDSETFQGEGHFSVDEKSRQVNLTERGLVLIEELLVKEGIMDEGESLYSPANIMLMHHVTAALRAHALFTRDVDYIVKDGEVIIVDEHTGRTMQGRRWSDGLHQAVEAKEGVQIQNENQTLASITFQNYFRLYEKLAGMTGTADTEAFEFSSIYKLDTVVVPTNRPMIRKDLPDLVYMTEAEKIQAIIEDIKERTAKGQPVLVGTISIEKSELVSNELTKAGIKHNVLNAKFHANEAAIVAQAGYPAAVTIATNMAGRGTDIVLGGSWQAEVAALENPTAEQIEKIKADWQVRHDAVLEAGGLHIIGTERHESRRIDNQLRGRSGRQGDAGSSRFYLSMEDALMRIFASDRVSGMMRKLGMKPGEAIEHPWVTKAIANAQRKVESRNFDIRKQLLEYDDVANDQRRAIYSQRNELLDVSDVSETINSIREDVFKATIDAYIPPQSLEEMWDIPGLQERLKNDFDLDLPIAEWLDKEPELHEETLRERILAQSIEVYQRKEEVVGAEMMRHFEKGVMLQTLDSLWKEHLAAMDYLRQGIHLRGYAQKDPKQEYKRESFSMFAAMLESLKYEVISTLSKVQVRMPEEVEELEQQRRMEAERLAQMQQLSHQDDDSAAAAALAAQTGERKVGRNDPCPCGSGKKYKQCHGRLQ

SMILES	Percent Effect [1]	Percent Effect [2]	Percent Effect [3]	Percent Effect [4]	Percent Effect [5]	Percent Effect (Trypanosoma cruzi)	Percent Effect [6]	Percent Effect [7]	Percent Effect (Homo sapiens)	Percent Effect [8]	Percent Effect [9]	Percent Effect [10]	Percent Effect [11]
O=C(c1cnn2c1OCCC2)N1CCC2(CC1)OCCO2	-0.752%	2.6%	-2.99%	3.51%	6.26%	-6.02%	-1.94%	7.49%	14.6%	4.26%	6.35%	11.5%	-7.54%
O=C(c1cccnc1)N1C[C@@H]2CC[C@H](C1)N(Cc1ncc[nH]1)C2	-1.65%	16.4%	2.47%	9.09%	6.45%	5.88%	5.91%	11.4%	7.79%	-0.806%	7.53%	15%	-3.77%
O=C([C@H]1C[C@H]2OCC[C@H]2N(Cc2cccnc2)C1)N1CCCO1	-1.59%	10.8%	5.55%	3.09%	-7.38%	-0.489%	20.1%	27.7%	14.1%	-7.24%	13%	15.4%	3.21%
O=C(Cc1ccc(O)c(Cl)c1)N1CCN(CC2CC2)[C@@H]2CS(=O)(=O)C[C@@H]21	-7.75%	-1.39%	4.65%	-2.21%	15.8%	-1.46%	0%	7.54%	-5.81%	-19.1%	-2.1%	-2.56%	-1.95%
Cc1noc(C)c1CN1C[C@H](OCC2CC2)[C@H]2OCCC[C@H]21	-4.83%	8.11%	-3.74%	-3.37%	5.64%	0.293%	4.71%	8.84%	-6.54%	-3.9%	7.53%	11.1%	-10.2%
